Results from PubChem BioAssay AID2732 (Emory University Molecular Libraries Screening Center, 2010).
Among all 220,000 compounds or so, about 8,200 (3.7%) were called active. The sample holds actives, similar compounds and a random draw of the others, so the mix is not that of the screen. Unmarked numbers belong to inactive results.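 The calls were made as follows: active = compounds that reduced the stress-induced luciferase reporter signal by more than about 70% of percent inhibition (limit read from the data); inactive = the rest.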

test: inhibitors of CHOP promoter induction, primary screen, cell-based, unfolded protein response, luciferase reporter (AID 2732); conditions: CHO-K1 CHOP-promoter luciferase, tunicamycin-induced, 15-18 h; at 10 µM; stronger effect = higher value;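 also: 0% = tunicamycin plus vehicle and 100% = wells without tunicamycin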

Row | SMILES | inhibition
1 | NNC(=O)c1oc2nc(-c3ccccc3)cc(-c3ccco3)c2c1N | -41.2%
2 | COC(=O)c1sccc1NC(=O)CC1C(=O)NCCN1C(=O)Nc1ccc(F)cc1F (stereo not drawn) | 12.3%
3 | CCCCCCCC(=O)NC(Nc1ccccc1OC)C(Cl)(Cl)Cl (stereo not drawn) | 87.9% (active)
4 | NC(=O)C1=CN(C2OC(COP(=O)(O)OP(=O)(O)OC[C@H]3O[C@@H](n4cnc5c(N)ncnc54)C(OP(=O)(O)O)[C@H]3O)C(O)C2O)C=CC1 (stereo partly drawn) | -6.4%
5 | OC(COc1ccc2c(c1)CCC2)CN1CCN(c2cccc(Cl)c2)CC1 (stereo not drawn) | 44.8%
6 | Cc1cccc(Cn2c(SCCO)nc3c2c(=O)n(C)c(=O)n3C)c1 | 16.8%
7 | O=C(Nc1ccc2oc(-c3ccc4ccccc4c3)nc2c1)c1cccs1 | -26.2%
8 | N/C(=N\OC(=O)Nc1ccc(Cl)c(Cl)c1)c1ncc(C(F)(F)F)cc1Cl | 87.9% (active)
9 | N/C(=N\S(=O)(=O)c1ccc(Cl)cc1)N1CCOCC1 | 13.5%
10 | CCN(CC)C(=O)Oc1ccc(Br)cc1C(=O)Nc1ccc(F)c(Cl)c1 | -9.25%
11 | CN(C)S(=O)(=O)c1ccc(C(=O)NCC(C)(C)N2CCOCC2)cc1 | -18.3%
12 | CSC1=NC2(C)CCCCC2C12C=CC(=O)C=C2 (stereo not drawn) | -8.01%
13 | Cc1n[nH]c(=S)n1/N=C/c1ccc(Br)o1 | 14.2%
14 | CC1C(=O)NC(=O)C1c1ccccc1 (stereo not drawn) | 8.56%
15 | Cc1nc2c(ncn2-c2ccccc2)c(=O)n1NC(=O)CN1CCCC1 | 9.81%
16 | COCCCn1c(-c2cccs2)nc2nc3ccccc3nc21 | -15%
17 | COCCN1C(=O)N[C@@H](c2ccccc2)C(C(=O)OC)=C1C | -1.22%
18 | CCCCCCC(=O)N(O)C1CC(=O)N(c2ccccc2)C1=O (stereo not drawn) | 106% (active)
19 | O=C(CCCl)Nc1ccc(S(=O)(=O)NCc2ccco2)cc1 | -12.6%
20 | COc1ccc(/C=C2\N=C3CCCN3C2=O)cc1 | -36.1%
21 | COc1ccc(CCNS(=O)(=O)c2cccc3cccnc23)cc1OC | 0.78%
22 | O=C(NNC(=O)c1cnccc1C(F)(F)F)c1ccc(Cl)cc1 | -0.67%
23 | CSc1nc(-c2ccco2)nn1C(=O)c1ccccc1Cl | 78.2% (active)
24 | Cc1c(C)c(C)c2[nH]c(=S)[nH]c2c1C | 20.2%
25 | Cc1ccc(NNC(=O)c2cccs2)cc1Cl | -7.82%

Row | SMILES | inhibition
26 | Brc1ccc(-c2n(-c3ccccn3)c3ccccc3[n+]2-c2ccccn2)cc1 | 24.6%
27 | CNc1nc(Nc2ccc(C)c(Cl)c2)nc(N)c1[N+](=O)[O-] | 81.6% (active)
28 | Cc1ccc(-c2csc(NC(=O)Cn3[nH]c(=O)c4ccccc4c3=O)n2)cc1 | 80% (active)
29 | Cc1ccc(C(=O)NNC(=O)c2cccs2)cc1 | -31.6%
30 | Cc1noc(C)c1CSCC(=O)Nc1nc2ccc(Oc3ccccc3)cc2s1 | 80.2% (active)
31 | Cc1cc(C(=O)Nc2c(C)nn(Cc3ccccc3)c2C)on1 | 11.6%
32 | CCNc1nc(SCCOc2ccccc2)nc(N(C)C)n1 | 90.8% (active)
33 | COc1ccc(NS(=O)(=O)c2ccc(N3CCOCC3)c(NC(=O)c3ccccc3Br)c2)cc1 | -3.53%
34 | Cc1ccc2c(c1)c1ncn(Cc3ccc(F)cc3)c(=O)c1n2C | 21.6%
35 | Cc1ccc(C(=O)OC2CCCN(C)C2)cc1 (stereo not drawn) | 7.84%
36 | COCCn1c(CN(Cc2ccccc2)Cc2ccccc2)nc2c1c(=O)n(C)c(=O)n2C | 63.3%
37 | CC(=O)N1N=C(c2ccncc2)OC1(Cc1ccccc1)Cc1ccccc1 | -11.2%
38 | Cc1cc(C)c2cc(CN(Cc3cccs3)Cc3nnnn3CC3CCCO3)c(=O)[nH]c2c1 (stereo not drawn) | 76% (active)
39 | O=C(Nc1ccccc1)OCc1cn(-c2ccc(Cl)cc2)nn1 | -8.26%
40 | CCOC(=O)c1[nH]cnc1C(=O)Nc1ccccc1C | -6.79%
41 | Cc1cc(NC(=O)Nc2ccc(Cl)cc2)n(-c2ccccc2)n1 | 10.7%
42 | C/C=C(/C)C(=O)O[C@@H]1c2cc3c(c4c2[C@@]2(CO4)C(=O)C(OC)=C(OC)C=C2C[C@@H](C)[C@H]1C)OCO3 | 2.19%
43 | CCOc1ccc(S(=O)(=O)n2ccnc2)c2ccccc12 | 4.14%
44 | CC1CC(C)(C)n2c(O)c(N=NC(N)=S)c3cccc1c32 (stereo not drawn) | 21.3%
45 | CCOC(=O)c1cnc(-c2ccccc2)nc1Oc1ccc(C)cc1 | 16.8%
46 | Cc1cccc(C)c1NC(=O)CSc1ccc([N+](=O)[O-])cn1 | -10.4%
47 | Cc1cc(=O)[nH]c(SCC(=O)Nc2ccc(Br)cc2)n1 | 28.6%
48 | COC(=O)Cc1ccc(Oc2ncc(C(F)(F)F)cc2Cl)cc1 | 29.9%
49 | COc1cc(NC(=O)Nc2ccc(C)cc2)cc([N+](=O)[O-])c1 | 71.2% (active)
50 | Cc1ccc(-c2nn(C(C)(C)C)c3ncnc(N)c23)cc1 | 76.5% (active)

Row | SMILES | inhibition
51 | Cc1ccc2nc(-c3ccc(SCC(=O)Nc4cc(C)on4)nc3)[nH]c2c1 | 91.1% (active)
52 | FC(F)(F)c1cccc(-c2nc(COc3ccc(Cl)cc3Cl)no2)c1 | -14.1%
53 | Cc1nc(C(=O)Nc2ccc(Cl)cc2)sc1C1(C)CC(c2ccccc2)=NO1 (stereo not drawn) | 19.7%
54 | CNc1ccc([N+](=O)[O-])cc1C(=O)O | -14.2%
55 | COc1cccc(Nc2nc(N)c([N+](=O)[O-])c(NCc3ccco3)n2)c1 | 38.9%
56 | Cc1ccc(C(=O)N2CCCC(c3ccccc3)=N2)cc1 | 78.5% (active)
57 | CCOc1ccc(N=Cc2c(O)n(-c3cccc(C)n3)c(=O)c3ccccc23)cc1 | -5.5%
58 | CCn1c(SCC(=O)N/N=C/c2ccncc2)nc2ccccc21 | 24.8%
59 | COc1cccc(NC(=O)NCc2ccc(F)cc2)c1 | 5.22%
60 | CCOC(=O)N1CCN(C(=O)CSc2nc(C)nc3c2c(=O)n(C)c(=O)n3C)CC1 | 28.2%
61 | O=S(=O)(NCCSc1ccccn1)c1ccc(Cl)cc1 | 15.3%
62 | CN1CCN(c2ccc(S(=O)(=O)N3CCOCC3)cc2NC(=O)CCc2ccccc2)CC1 | -2.84%
63 | CCOC(=O)c1ccc2c(c1)nc(C)n2CC | 3.33%
64 | CCOC(=O)c1cc(NC(=O)c2ccc(Cl)cc2)c(=O)oc1-c1ccccc1 | 77.2% (active)
65 | COc1ccc(C(=O)Nc2ccccc2C(=O)N/N=C/c2ccccc2OC)cc1 | -12.8%
66 | COc1ccc(NS(=O)(=O)c2ccc(NC(=S)NC(=O)/C=C/c3ccc(C)cc3)cc2)nn1 | 95.5% (active)
67 | COc1ccc(OCC(=O)Nc2nnc(-c3ccco3)s2)cc1 | 28.2%
68 | O=C(Nc1ccc(S(=O)(=O)Nc2nccs2)cc1)c1cccc(S(=O)(=O)N2CCOCC2)c1 | -32.6%
69 | CC(=O)NNC(=O)c1csc(Cc2c(Cl)sc3ccc(Cl)cc23)n1 | 32.1%
70 | CCC(C)(C)c1ccc(OCC(=O)N(C)C)c(C(C)(C)CC)c1 | 85.7% (active)
71 | COc1cccc(C(=O)Nc2nc3ccc(S(C)(=O)=O)cc3s2)c1 | 8.18%
72 | O=C(NCc1ccc2c(c1)OCO2)c1sccc1Br | 8.42%
73 | CCc1ccccc1NC(=O)CSc1nnc(CCNC(=O)OC(C)(C)C)o1 | 15.9%
74 | Cc1ccc(NC(=S)NCc2ccccc2Cl)c(C)c1 | 21.4%
75 | CCCC(=O)Nc1ccc(Cl)c(NC(=O)c2ccc(Br)o2)c1 | 40.2%

Row | SMILES | inhibition
76 | COc1ccc(-c2csc(NC3OC(=O)c4ccccc43)n2)cc1 (stereo not drawn) | -118%
77 | CCCc1nc2c(c(=O)c3ccccc3n2C)c(=O)n1C1CCCCCC1 | 95.5% (active)
78 | CCCc1nc2c(c(=O)c3ccccc3n2C)c(=O)n1-c1cc(C)cc(C)c1 | -14.6%
79 | O=C(N/N=C\c1cc(Br)c(Br)o1)C1COc2ccccc2O1 (stereo not drawn) | 6.22%
80 | C/C=C/C(=O)Nc1ccc(N2CCN(c3ccc(C(F)(F)F)cn3)CC2)nc1 | 1.12%
81 | NC(=O)c1c(NC(=O)CSc2nnc(-c3ccco3)n2N)sc2c1CCCC2 | 22.2%
82 | COc1cc(/C=C(\C#N)C(=O)Nc2ccc3ccccc3c2)c([N+](=O)[O-])cc1OC | -24.5%
83 | COc1ccc(C2/C=C\CN(S(=O)(=O)c3cccs3)CC(=O)N2Cc2ccc(F)cc2)cc1 (stereo not drawn) | 4.62%
84 | O=C(Nc1ccc(Cl)cc1)Nc1ccc(Oc2cccnc2)nc1 | 15.6%
85 | Cc1ccsc1/C=N/NC(=O)Cc1cc(=O)[nH][nH]1 | 10.3%
86 | CCC(C(=O)OCC(=O)Nc1ccc(C(=O)Nc2ccc(OC)cc2)cc1)c1ccccc1 (stereo not drawn) | 89.3% (active)
87 | N#C/C(=C\c1ccc(-c2cccc([N+](=O)[O-])c2)o1)C(=O)NCCN1CCOCC1 | 27.9%
88 | CCNC(=O)CCc1nc(-c2ccc(C(C)(C)C)cc2)no1 | 91% (active)
89 | Cc1ccc(C2=Nc3c(ccc4ccccc34)C(c3ccncc3)=NN2)cc1 | 64.5%
90 | Cc1ccc(N2CCN(S(=O)(=O)c3ccc(F)cc3)CC2)c(C)c1 | 47.5%
91 | COC(=O)c1scc(C)c1NC(=O)CSc1ccc(Cl)cc1 | 16.3%
92 | CCOC(=O)/C=C/CN(C(=O)OC(C)(C)C)S(=O)(=O)N1CC=CC1 | 0.06%
93 | COc1ccccc1N1CCN(C(=O)CSc2ncnc3c2cnn3-c2ccc(C)c(C)c2)CC1 | -4.74%
94 | Cc1ccccc1NC(=O)CNc1ccccc1N1CCCCC1 | 89.1% (active)
95 | CCCOc1ccc(-c2nc(N)n[nH]2)cc1 | 20.8%
96 | CCCc1nc2ccccc2c(C(=O)OCc2nnc(-c3cc(OC)c(OC)c(OC)c3)o2)c1CC | 58%
97 | COc1ccc(C(=O)CN2C(=O)NC(C)(c3ccc(C)cc3)C2=O)cc1OC (stereo not drawn) | 15.7%
98 | CC(C)=C1SC(N2CCN(c3ccc(C)c(Cl)c3)CC2)=NC1=O | 23.3%
